A selection: hits, their analogues and other compounds. The true share with any hit is near 2.4%.
Pol kappa inh-1: qHTS for Inhibitors of Polymerase Kappa. AID 588579, 2011. hit rate 0.53% among 400,000. Potency, µM (series often up to 107 µM), hits mostly inhibitors. DNA polymerase kappa (Homo sapiens), Q9UBT6. purified Pol kappa, fluorescent DNA synthesis assay, 10 min
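Kinetic fluorescence screen: compound preincubated 15 min RT with 10 nM enzyme; 50 nM substrate (final) initiates; reads at 0/10 min.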
Pol beta inh: qHTS Assay for Inhibitors of DNA Polymerase Beta | P06746 | Pol beta primer extension/strand displacement, fluorescence kinetic | Potency, µM (top dose mostly 114 µM), most hits filed as inhibitors | hit rate 1.3% among 340,000 | AID 485314, 2010
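Values derive from four-parameter Hill fits of normalized kinetic data: reads at 0 and 10 min following addition of 50 nM substrate to 10 nM Pol beta preincubated 15 min with compound.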
WRN inhibitor: qHTS for Inhibitors of WRN Helicase. Bifunctional 3'-5' exonuclease/ATP-dependent helicase WRN (Homo sapiens), Q14191. WRN helicase unwinding, fluorescent forked duplex, kinetic. Potency, µM (highest dose often 114 µM), actives largely listed as inhibitors. hit rate 0.46% among 360,000; note: nearly all actives have a fitted effect of over 55% in size
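WRN at 20 nM final was preincubated with compound for 15 min at room temperature; reaction started with 100 nM forked duplex oligonucleotide carrying fluorophore and quencher plus 2 mM ATP (final). Unwinding followed kinetically by red fluorescence (ex 525/em 598 nm).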
POLI inh: qHTS for Inhibitors of Polymerase Iota; DNA polymerase iota (Homo sapiens), Q9UNA4; Pol iota fluorescent replication assay, 10 min; Potency, µM (highest dose often 115 µM), actives largely listed as inhibitors; hit rate 1% among 390,000; AID 588590, 2011
Target sequence (Q9UNA4 whole entry, looked up): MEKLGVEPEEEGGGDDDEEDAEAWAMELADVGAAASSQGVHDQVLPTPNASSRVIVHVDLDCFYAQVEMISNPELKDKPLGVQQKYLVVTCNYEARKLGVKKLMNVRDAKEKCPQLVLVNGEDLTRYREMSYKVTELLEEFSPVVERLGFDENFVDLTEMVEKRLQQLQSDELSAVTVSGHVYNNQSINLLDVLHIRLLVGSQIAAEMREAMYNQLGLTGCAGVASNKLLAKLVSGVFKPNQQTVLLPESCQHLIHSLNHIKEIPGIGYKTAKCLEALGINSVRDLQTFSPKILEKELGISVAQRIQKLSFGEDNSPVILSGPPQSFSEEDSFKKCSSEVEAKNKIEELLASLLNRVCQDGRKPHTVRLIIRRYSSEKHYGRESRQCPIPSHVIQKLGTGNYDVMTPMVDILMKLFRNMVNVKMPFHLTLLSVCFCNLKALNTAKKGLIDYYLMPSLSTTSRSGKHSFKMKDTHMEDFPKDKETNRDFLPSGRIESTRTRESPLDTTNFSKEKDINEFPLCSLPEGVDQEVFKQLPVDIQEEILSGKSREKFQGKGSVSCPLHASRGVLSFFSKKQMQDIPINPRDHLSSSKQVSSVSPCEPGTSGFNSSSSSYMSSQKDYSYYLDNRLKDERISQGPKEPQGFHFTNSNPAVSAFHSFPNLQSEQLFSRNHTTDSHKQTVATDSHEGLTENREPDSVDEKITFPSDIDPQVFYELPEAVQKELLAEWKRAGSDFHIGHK
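Fluorescent replication assay read twice, at 0 min and 10 min after adding 50 nM (final) substrate. Enzyme (10 nM) and compounds were first incubated 15 min at room temperature; enzyme-free buffer wells were negative controls.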
Pol eta inh-1: qHTS for Inhibitors of Polymerase Eta; DNA polymerase eta (Homo sapiens), Q9Y253; recombinant Pol eta, fluorescent DNA replication assay; Potency, µM (doses to about 114 µM), most hits filed as inhibitors; hit rate 1.2% among 390,000
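Pol eta (10 nM) was preincubated with compounds for 15 min at room temperature, after which fluorescent replication substrate (50 nM final) was added to start the reaction. Fluorescence was read kinetically at 0 and 10 min.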
FEN1 inhibitor: qHTS Assay for the Inhibitors of Human Flap endonuclease 1 (FEN1); hit rate 0.35% among 390,000; AID 588795, 2011; Recombinant FEN1 flap cleavage, fluorescence, 15 min; P39748; Potency, µM (top dose mostly 114 µM), hits mostly inhibitors; note: nearly all actives have a fitted effect of over 65% in size
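FEN1 at 10 nM preincubated with compounds 15 min at room temperature, then flap DNA substrate added at 50 nM final. Signal read at 0 and 15 min; concentration-response fitted with four-parameter Hill equation.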
TbPGK inh: qHTS for inhibitors of Phosphogylcerate Kinase: Hit Validation Screen. shares compounds with Pol kappa inh-1. TbPGK coupled GAPDH assay, Kinase-Glo luminescence. Potency, µM (top dose mostly 57.5 µM), actives largely listed as inhibitors. hit rate 79% among 500. AID 686980, 2013; note: nearly all actives have a fitted effect of over 65% in size
Pol iota confirm: qHTS for Inhibitors of Polymerase Iota: Confirmatory Assay for Cherry-picked Compounds. shares compounds with Pol kappa inh-1. Pol iota primer extension, TAMRA/BHQ fluorescence. Potency, µM, hits mostly inhibitors. hit rate 77% among 1,500. AID 720496, 2013
Pol kappa inh-2: qHTS for Inhibitors of Polymerase Kappa: Confirmatory Assay for Cherry-picked Compounds | shares compounds with Pol eta inh-1 | purified Pol-kappa, fluorescent strand-displacement substrate | Potency, µM, actives largely listed as inhibitors | hit rate 76% among 920 | AID 720501, 2013
Pol eta inh-2: qHTS for Inhibitors of Polymerase Eta: Confirmatory Assay for Cherry-picked Compounds. shares compounds with Pol eta inh-1. Pol eta primer extension, TAMRA/BHQ fluorescence, 10 min. Potency, µM, most hits filed as inhibitors. hit rate 64% among 2,600
Hits are given with their value; ! = not active in a repeat; [ ] = dose if it differs, or a comment. Calls come from the whole dose curve; as a rule, active = well fitted curve in the direction sought with a large enough effect; inconclusive = small, poorly fitted or top-dose-only effect, or another doubt; inactive = no such curve, though single readings can be large; an effect the other way counts as inactive or inconclusive.

`COc1ccc(-c2cnnc(N/N=C/c3ccc(O)c(O)c3)n2)cc1` gave Pol kappa inh-1 25µM, Pol beta inh 3.5µM, WRN inhibitor inconclusive, POLI inh 8.9µM, Pol eta inh-1 20µM, FEN1 inhibitor inconclusive, Pol iota confirm 47 and Pol eta inh-2 30.
For O=C(c1cc(-c2ccccc2)on1)N1CCCc2ccccc21 the results were Pol kappa inh-1 inactive, Pol beta inh inactive, WRN inhibitor inactive, POLI inh inactive, Pol eta inh-1 inactive and FEN1 inhibitor inactive.
Screening O=C(O)c1ccc(COc2ccc3ccccc3c2/C=C2/NC(=O)N(Cc3ccc(F)cc3)C2=O)cc1 returned Pol kappa inh-1 inconclusive, Pol beta inh 22.4µM, WRN inhibitor 79.4µM, POLI inh inactive, Pol eta inh-1 31.6µM, FEN1 inhibitor inconclusive, Pol iota confirm inconclusive, Pol kappa inh-2 37.7 and Pol eta inh-2 inconclusive.
For Cc1ccc(O)c(CP(=O)(c2ccccc2)c2ccccc2)c1 the results were Pol kappa inh-1 inactive, Pol beta inh inactive, WRN inhibitor inactive, POLI inh inactive, Pol eta inh-1 inactive and FEN1 inhibitor inactive.
Screening COc1ccc(N2CC3=C(C2=O)C(c2ccc(Br)cc2)NC(=O)N3C)cc1 (stereo not drawn) returned Pol kappa inh-1 inactive, Pol beta inh inactive, POLI inh inactive, Pol eta inh-1 inactive and FEN1 inhibitor inactive.
For CCc1c(C)nc(SCc2nc(-c3ccccc3C)no2)[nH]c1=O the results were Pol kappa inh-1 inactive, Pol beta inh inactive, POLI inh inactive, Pol eta inh-1 inactive and FEN1 inhibitor inactive.
NC(N)=NCCC[C@H](N)C(=O)NCC(=O)N[C@@H](CC(=O)O)C(=O)N[C@@H](CO)C(=O)O was read as Pol kappa inh-1 inactive.
Screening Cc1cc2ccccc2c[n+]1C1CCCCC1 returned Pol kappa inh-1 inactive, POLI inh inactive and FEN1 inhibitor inactive.
`NN=C1c2ccccc2C(=O)C1C(=O)C(c1ccccc1)c1ccccc1` (stereo not drawn) gave Pol kappa inh-1 22.4µM, WRN inhibitor 50.1µM, POLI inh 39.8µM, Pol eta inh-1 inconclusive, FEN1 inhibitor inconclusive, Pol iota confirm 75.2, Pol kappa inh-2 16.8 and Pol eta inh-2 84.9.
Cc1ccc(CN2C(=O)N/C(=C\c3cccn3-c3cccc(C(=O)O)c3)C2=O)cc1 was read as Pol kappa inh-1 50.1µM, Pol beta inh 8.91µM, WRN inhibitor 31.6µM, POLI inh 14.1µM, Pol eta inh-1 8.91µM, FEN1 inhibitor inconclusive, Pol iota confirm 21.2 and Pol eta inh-2 26.9.
`CCOc1ccc(C2C(C(=O)Nc3ccc(C)cc3C)=C(C)Nc3c(C(=O)Nc4ccc(C)cc4)cnn32)cc1OC` (stereo not drawn) gave Pol kappa inh-1 inactive, Pol beta inh inactive, POLI inh inactive, Pol eta inh-1 inactive and FEN1 inhibitor inactive.
For CCN(CC)c1nc(N)c2c(N)nc3c(c2c1C#N)CC(c1ccccc1)O3 (stereo not drawn) the results were Pol kappa inh-1 inactive, Pol beta inh inactive, WRN inhibitor inactive, POLI inh inconclusive, Pol eta inh-1 inactive and FEN1 inhibitor inactive.
O=C(NCc1nc2ccccc2[nH]1)c1ccc(S(=O)(=O)N2CCCC2)cc1 was read as Pol kappa inh-1 inactive, Pol beta inh inactive, WRN inhibitor inactive, POLI inh inactive, Pol eta inh-1 inactive and FEN1 inhibitor inactive.
O=c1cc(O)c2ccc(O)cc2o1 was read as Pol kappa inh-1 inactive, Pol beta inh inactive, WRN inhibitor inactive, POLI inh inactive, Pol eta inh-1 inactive and FEN1 inhibitor inactive.
Screening O=C(O)c1ccc(NC2=C/C(=N/S(=O)(=O)c3cccs3)c3ccccc3C2=O)cc1 returned WRN inhibitor inactive[11.6 µM], Pol eta inh-1 8.9µM, Pol iota confirm 30 and Pol eta inh-2 21.
N#C/C(=C\c1ccc(O)c(O)c1)C(=O)c1ccc(O)c(O)c1 was read as Pol kappa inh-1 0.34µM, Pol beta inh 0.063µM, WRN inhibitor 0.17µM, POLI inh 1.1µM, Pol eta inh-1 0.13µM!, FEN1 inhibitor 1.4µM, TbPGK inh 0.33µM, Pol iota confirm 0.75, Pol kappa inh-2 0.38 and Pol eta inh-2 0.67.
For CC(=O)NC1=NC(=O)/C(=C/c2cc(C)n(-c3ccc(NC(C)=O)cc3)c2C)S1 the results were Pol kappa inh-1 inactive, Pol beta inh inactive, WRN inhibitor inactive, POLI inh inactive, Pol eta inh-1 inactive and FEN1 inhibitor inactive.
O=C(Cc1cccs1)N/N=C/C=C/c1ccco1 was read as Pol kappa inh-1 79µM, Pol beta inh 18µM, WRN inhibitor inconclusive, POLI inh 28µM, Pol eta inh-1 8.9µM, FEN1 inhibitor inactive, Pol iota confirm inconclusive, Pol kappa inh-2 30 and Pol eta inh-2 inconclusive.

Screening data as filed in PubChem.
